Measurements: PMC4336329 (PLoS ONE, 2015)
Hit rate of the full screen: of about 310,000 compounds, about 14,000 (4.5%) showed an effect of 50% or more. Effects have a minus sign here. This is one part of a sample in which strong results are shown more often than they occur.

Target: human ether-à-go-go-related gene (hERG) potassium channel (human, UniProt Q12809)
Test: primary screen, population patch clamp on CHO cells stably expressing hERG; higher = less effect of the substance
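Also: peak tail current of the secondary pulse compared with the same well before compound.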

human ether-à-go-go-related gene (hERG) potassium channel, sequence (Q12809 whole entry, looked up): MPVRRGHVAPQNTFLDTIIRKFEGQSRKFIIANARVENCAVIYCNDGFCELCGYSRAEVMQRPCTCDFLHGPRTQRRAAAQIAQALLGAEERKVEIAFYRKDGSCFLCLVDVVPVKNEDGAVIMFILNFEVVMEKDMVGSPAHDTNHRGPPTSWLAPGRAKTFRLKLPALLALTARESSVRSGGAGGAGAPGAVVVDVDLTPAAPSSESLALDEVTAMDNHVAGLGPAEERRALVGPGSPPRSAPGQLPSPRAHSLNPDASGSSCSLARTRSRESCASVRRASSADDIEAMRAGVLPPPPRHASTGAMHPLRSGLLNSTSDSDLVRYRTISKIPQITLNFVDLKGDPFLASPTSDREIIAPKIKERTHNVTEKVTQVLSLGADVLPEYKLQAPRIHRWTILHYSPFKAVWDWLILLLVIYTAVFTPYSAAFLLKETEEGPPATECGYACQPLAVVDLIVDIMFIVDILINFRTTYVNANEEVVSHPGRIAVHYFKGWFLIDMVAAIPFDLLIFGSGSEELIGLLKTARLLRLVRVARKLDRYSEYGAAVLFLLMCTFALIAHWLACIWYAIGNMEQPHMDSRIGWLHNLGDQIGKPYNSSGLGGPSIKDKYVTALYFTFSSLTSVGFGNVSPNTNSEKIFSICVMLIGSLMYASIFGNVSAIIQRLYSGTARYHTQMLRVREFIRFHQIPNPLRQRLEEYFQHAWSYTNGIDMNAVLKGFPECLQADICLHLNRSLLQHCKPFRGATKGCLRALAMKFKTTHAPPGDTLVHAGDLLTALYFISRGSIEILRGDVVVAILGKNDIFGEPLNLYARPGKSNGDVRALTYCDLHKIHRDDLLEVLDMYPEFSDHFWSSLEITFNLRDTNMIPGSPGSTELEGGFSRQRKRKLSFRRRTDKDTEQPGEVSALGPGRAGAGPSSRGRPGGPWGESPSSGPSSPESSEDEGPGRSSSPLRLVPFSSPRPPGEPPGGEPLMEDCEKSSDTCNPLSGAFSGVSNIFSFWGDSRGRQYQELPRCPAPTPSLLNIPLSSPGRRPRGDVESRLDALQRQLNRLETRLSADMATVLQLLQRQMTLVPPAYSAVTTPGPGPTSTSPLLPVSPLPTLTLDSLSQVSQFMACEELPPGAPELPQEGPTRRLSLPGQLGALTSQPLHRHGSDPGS

SMILES | hERG current change (%, negative = inhibition) at 10uM [%]
CCC(C)n1c(=N)c(C#N)cc2c(=O)n3cc(C)ccc3nc21 (centres unmarked) | -70.9
CN(C)c1ncc(CN2CCC(CO)(CCCc3ccccc3)CC2)s1 | -51.3
CCO[C@@H]1OC(C(=O)N2CCOCC2)=C[C@H](c2cn(C(C)=O)c3ccccc23)[C@H]1CCCO | -20.3
COc1cc(-c2noc(C)n2)cc(OC)c1OC | 13.4
CCCc1cc(=O)oc2cc(C)cc(OCC(=O)NCCCN3CCOCC3)c12 | -7.61
COc1cccc(C(=O)NCC2CCCN2S(=O)(=O)c2ccccc2)c1 (centres unmarked) | 2.72
CC(C)CN(C(=O)COC(=O)CCSc1ccc(F)cc1)c1c(N)n(Cc2ccccc2)c(=O)[nH]c1=O | 10.1
O=C(Nc1ccccc1N1CCCC1)c1ccccc1Cl | 6.75
FC(F)(F)c1nc2ccccc2nc1N/N=C\c1ccccc1 | 12.3
COCCCN(Cc1cccs1)S(=O)(=O)c1c[nH]c(C(=O)OC)c1 | -8.01
Cc1ccc(C)c(OCC(=O)N2CCN(C(=O)c3ccco3)CC2)c1 | -8.23
CCc1nc(OCCN(C)C)c2oc3ccccc3c2n1 | -4.1
Cc1ccccc1NC(=O)C1CCCN(S(=O)(=O)c2ccc3c(c2)C(C)(C)C(=O)N3C)C1 (centres unmarked) | 6.82
CCN(CC)c1ccc(NC(=O)COC(=O)COc2ccccc2[N+](=O)[O-])cc1 | 3.42
COCCNC(=O)c1cc(-c2ccccc2)nn1CC1CC(c2cccc([N+](=O)[O-])c2)=NO1 (centres unmarked) | -50.6
Cl.OCCN1CCN(c2nc(NCc3ccco3)c3ccccc3n2)CC1 | -75.3
CC(C)C[C@H](NC(=O)[C@H](Cc1ccccc1)n1c(=O)[nH]c2ccccc2c1=O)C(=O)N1CCC[C@H]1C(=O)O | 6.16
CC(C)(C)NC(=O)CSc1nc2ccccc2c(=O)[nH]1 | 11.7
C(=N\Nc1nc(N2CCOCC2)nc(N2CCOCC2)n1)/c1ccco1 | 30.2
CN(C)c1nc(N)c([N+](=O)[O-])c(NCC2CCCO2)n1 (centres unmarked) | 7.07
CCOc1ccccc1CN(CCc1ccc2c(c1)OCO2)Cc1ccccn1 | -64.4
N#CCC(=O)N1CCn2c1nc1ccccc12 | 17.2

SMILES | hERG current change (%, negative = inhibition) at 10uM [%]
COc1ccc(C2(c3ccc(OC)cc3)NC(=O)N(CC(=O)NC3(C#N)CCCCC3)C2=O)cc1 | -42.4
COc1ccc(O)c(-c2cn[nH]c2-c2cccs2)c1 | 7.6
CC(OC(=O)c1ccc2ncsc2c1)C(=O)N1CCCC1 (centres unmarked) | -56.9
CC(=O)c1cccc(OCC(=O)Nc2cccc(C(=O)Nc3c(C)n(C)n(-c4ccccc4)c3=O)c2)c1 | -7.78
CCOC(=O)c1sc(=NC(=O)CCSc2ccccc2)n(C)c1C | -11.8
CN(C)CCCN(C(=O)c1ccc2c(c1)CCCC2)c1nc2c(F)cccc2s1.Cl | -70
Cc1cc(C)nc(/N=C(\N)Nc2ccc(S(=O)(=O)Nc3nc(C)cc(C)n3)cc2)n1.Cl | 38
CN(CCC#N)C(=O)COC(=O)c1ccccc1OCc1ccccc1Cl | 1.72
CCN(CC)CCn1c2c(c(SCC(=O)Nc3nc4ccccc4s3)nc1=O)CCCC2 | -60.2
COc1ccc(/C=N/NC(=O)c2ccc(C)cc2)cc1CN1CCN(c2ccc(F)cc2)CC1 | -69.8
O=C(CN1CCCCC1)Nc1ccccc1 | -1.04
O=C1c2ccccc2C(=O)N1CC(O)COc1ccc(Br)cc1 (centres unmarked) | -1.51
CCCCOc1cccc(C(=O)NC(=S)Nc2cccc(NC(=O)c3ccccc3Cl)c2)c1 | -8.49
Cc1ccccc1S(=O)(=O)N1CC(C(=O)O)=CC[C@H]1c1ccc(Cl)cc1 | 15.8
O=C(c1ccccc1)N1CCN(c2ncnc3c2cnn3-c2ccccc2)CC1 | -18
Cc1ccc(NC(=O)C2CCN(C(=O)[C@@H]3Cc4ccccc4CN3)CC2)cc1 | -67.3
COc1ccc(OCC(O)Cn2c(N3CCCCC3)nc3c2c(=O)[nH]c(=O)n3C)cc1 (centres unmarked) | -5.73
CC(CCc1ccc(O)cc1)NCc1ccc(Cl)cc1Cl (centres unmarked) | -63.8
CS(=O)(=O)c1ccc2nc(NC(=O)c3ccc(N4C(=O)CCC4=O)cc3)sc2c1 | 6.3
Cc1cccc(CN2CCN(CC(=O)NCc3ccc(F)cc3)C2=O)c1 | -13.6
COc1cccc(C2=CC(c3cccs3)n3nnnc3N2)c1 (centres unmarked) | 14.5
O=S(=O)(c1ccc(Cl)cc1)N1CCC(N2CCCCCC2)CC1 | -49.9
